“And” between values parts separate entries of the source, which are not always exact repeats. Identical values can stand only once. In all, about 5,500 compounds went through this assay and about 2,000 (36%) were called active. Inconclusive results (about 18%) are left out. Cut-off read from the data, not from the text of the source: active = normalized growth mostly below about 0.91 (no sharp cut-off); inconclusive = no clear call, values can overlap the other calls; inactive = mostly above about 0.92. The list shows a part of the results.
Test: chemical genetic growth profiling, strain panel (AID 1159580);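 note: tested at 20 µM; growth read once vehicle control cultures reached saturation at 30 °C; 1 = growth at the plate median or of vehicle wells; lower values mean less growth of the strain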
Conditions: S. cerevisiae deletion strains, growth OD

Measured: normalized growth

NC(Cc1c[nH]c2ccccc12)C(=O)O (configuration not stated)
inactive: locus YAL013W, strain DEP1, stronger effect = lower value 1 | locus YAL021C, strain ccr4, stronger effect = lower value 1 | locus YAL026C, strain drs2, stronger effect = lower value 1.01 | locus YAL030W, strain snc1, stronger effect = lower value 1.02 | locus YBL061C, strain skt5, stronger effect = lower value 1.04 | locus YBR009C, strain hhf1, stronger effect = lower value 1 | locus YBR021W, strain FUR4, stronger effect = lower value 1.01 | locus YBR023C, strain chs3, stronger effect = lower value 1.02 | locus YBR171W, strain sec66, stronger effect = lower value 1.03 | locus YBR229C, strain ROT2, stronger effect = lower value 0.957 | locus YBR231C, strain swc5, stronger effect = lower value 1.02 | locus YBR279W, strain paf1, stronger effect = lower value 1.02 | locus YCL011C, strain gbp2, stronger effect = lower value 1.02 | locus YCL016C, strain dcc1, stronger effect = lower value 1.01 | locus YCL029C, strain bik1, stronger effect = lower value 0.98 | locus YCL061C, strain MRC1, stronger effect = lower value 1.01 | locus YCL069W, strain vba3, stronger effect = lower value 1.03 | locus YCR088W, strain abp1, stronger effect = lower value 1.02 | locus YDL005C, strain med2, stronger effect = lower value 1.03 | locus YDL035C, strain GPR1, stronger effect = lower value 1 | locus YDL040C, strain nat1, stronger effect = lower value 1.03 | locus YDL074C, strain BRE1, stronger effect = lower value 1.02 | locus YDL101C, strain DUN1, stronger effect = lower value 0.984 | locus YDL134C, strain PPH21, stronger effect = lower value 0.961 | locus YDL185W, strain tfp1, stronger effect = lower value 0.986 | locus YDL192W, strain arf1, stronger effect = lower value 0.984 | locus YDR001C, strain nth1, stronger effect = lower value 1.04 | locus YDR069C, strain doa4, stronger effect = lower value 1 | locus YDR101C, strain arx1, stronger effect = lower value 0.996 | locus YDR137W, strain rgp1, stronger effect = lower value 1.03 | locus YDR150W, strain NUM1, stronger effect = lower value 0.965 | locus YDR159W, strain sac3, stronger effect = lower value 1.02 | locus YDR162C, strain NBP2, stronger effect = lower value 0.998 | locus YDR195W, strain ref2 1.02 | locus YDR297W, strain sur2, stronger effect = lower value 1.02 | locus YDR318W, strain mcm21, stronger effect = lower value 0.988 | locus YDR334W, strain swr1, stronger effect = lower value 1.02 | locus YDR335W, strain msn5, stronger effect = lower value 1.03 | locus YDR388W, stronger effect = lower value 0.997 | locus YDR392W, strain spt3, stronger effect = lower value 0.939 | locus YDR502C, strain sam2, stronger effect = lower value 0.997 | locus YEL003W, strain gim4, stronger effect = lower value 1.01 | locus YEL037C, strain rad23, stronger effect = lower value 1.02 | locus YEL061C, strain CIN8 (second series), stronger effect = lower value 1.02 | locus YEL061C, strain CIN8, stronger effect = lower value 0.987 | locus YER015W, strain faa2, stronger effect = lower value 1.02 | locus YER016W, strain bim1, stronger effect = lower value 1.02 | locus YER110C, stronger effect = lower value 0.98 | locus YER111C, strain swi4, stronger effect = lower value 1.03 | locus YER155C, strain BEM2 (second series), stronger effect = lower value 0.997 | locus YER155C, strain BEM2, stronger effect = lower value 1.01 | locus YER167W, strain BCK2, stronger effect = lower value 1.01 | locus YFR010W, strain ubp6, stronger effect = lower value 1.02 | locus YGL078C, strain dbp3, stronger effect = lower value 0.982 | locus YGL086W, strain mad1, stronger effect = lower value 1.01 | locus YGL167C, strain pmr1, stronger effect = lower value 1.02 | locus YGL173C, strain kem1, stronger effect = lower value 1.03 | locus YGL227W, strain vid30, stronger effect = lower value 1.03 | locus YGL240W, strain doc1, stronger effect = lower value 1 | locus YGL248W, strain PDE1, stronger effect = lower value 0.991 | locus YGL253W, strain hxk2, stronger effect = lower value 1.01 | locus YGR078C, strain PAC10, stronger effect = lower value 0.991 | locus YGR135W, strain pre9, stronger effect = lower value 0.993 | locus YGR229C, strain SMI1, stronger effect = lower value 1 | locus YGR252W, strain gcn5, stronger effect = lower value 0.981 | locus YHR013C, strain ard1, stronger effect = lower value 1.02 | locus YHR027C, strain rpn1, stronger effect = lower value 1.02 | locus YHR030C, strain SLT2, stronger effect = lower value 0.988 and 0.966 | locus YHR079C, strain IRE1 (second series), stronger effect = lower value 0.989 | locus YHR079C, strain IRE1, stronger effect = lower value 0.983 | locus YHR094C, strain hxt1, stronger effect = lower value 0.988 | locus YHR129C, strain ARP1, stronger effect = lower value 0.993 | locus YHR142W, strain chs7, stronger effect = lower value 1.03 | locus YHR200W, strain rpn10, stronger effect = lower value 0.995 | locus YIL066C, strain RNR3, stronger effect = lower value 0.979 | locus YIL073C, strain SPO22, stronger effect = lower value 1 | locus YIL125W, strain kgd1, stronger effect = lower value 0.998 | locus YIR030C, strain dcg1, stronger effect = lower value 0.992 | locus YJL092W, strain hpr5, stronger effect = lower value 1.03 | locus YJL095W, strain BCK1 (second series), stronger effect = lower value 1.02 | locus YJL095W, strain BCK1, stronger effect = lower value 1.04 and 0.984 | locus YJL115W, strain asf1, stronger effect = lower value 1.03 | locus YJL129C, strain trk1, stronger effect = lower value 1.02 | locus YJL134W, strain LCB3, stronger effect = lower value 0.987 | locus YJL154C, strain vps35, stronger effect = lower value 1.02 | locus YJL164C, strain tpk1, stronger effect = lower value 1 | locus YJL166W, strain qcr8, stronger effect = lower value 1.01 | locus YJL168C, strain set2, stronger effect = lower value 0.99 | locus YJL187C, strain SWE1 (second series), stronger effect = lower value 0.973 | locus YJL187C, strain SWE1, stronger effect = lower value 1.03 | locus YJR043C, strain POL32, stronger effect = lower value 1.01 | locus YJR066W, strain TOR1, stronger effect = lower value 0.978

— PubChem BioAssay AID1159580 (chemical genetic matrix, 2015)
